High-throughput results as filed in PubChem BioAssay.
An excerpt weighted towards active compounds, which were near 1.6% of everything screened.
BH1578 lux ind – inducers of Vibrio cholerae quorum light production without autoinducers, primary screen, BH1578 luxS cqsA deficient, single point. 350,000 compounds, 0.16% hits. activation, % at 18.7 µM. AID 588436, 2011. V. cholerae BH1578 lux reporter, luminescence, 6 h; in the data active means activation mostly above about 9.7%, no sharp cut-off
3CLpro inhibitor – SARS-CoV 3CLpro protease inhibitors, primary screen, biochemical, quenched FRET. recombinant SARS-CoV 3CLpro, quenched FRET peptide cleavage. inhibition, % at 6 µM. 290,000 compounds, 0.14% hits. AID 1706, 2009; in the data active means inhibition above about 12%
PrP UTR inh – inhibition of PrP 5' UTR reporter expression; inhibition, % (concentration not given with the values); 340,000 compounds, 0.35% hits; AID 488862, 2010; cell-based PrP 5' UTR mRNA reporter, plate reader; in the data active means inhibition above about 52%; further: 0 = median of the neutral control wells
PrPC surface inh – inhibitors of human cell surface prion protein PrPC, primary screen, cell-based, TR-FRET. Major prion protein (Homo sapiens), P04156. TR-FRET read-out. inhibition, % at 13.8 µM. 370,000 compounds, 0.43% hits. AID 720596, 2013; in the data active means inhibition above about 24%; further: 0% = median of the test wells and 100% = reference compound wells
PriA SSB inh – inhibitors of Klebsiella pneumoniae PriA binding to SSB C-terminal tail, primary screen, biochemical, AlphaScreen; AlphaScreen SSBct-PriA binding, biotinylated peptide; inhibition, % at 33 µM; 430,000 compounds, 0.6% hits; in the data active means inhibition mostly above about 37%, no sharp cut-off; inactive means mostly below about 20%;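 further: plate controls were negative control peptide for no effect and reference peptide for full effect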
PfHsp40 rescue – rescue of yeast from PfHsp40 toxicity, primary screen, S. cerevisiae, ATP luminescence | S. cerevisiae expressing PfHsp40, growth rescue | growth rescue, % at 12.5 µM | 340,000 compounds, 0.68% hits | AID 504582, 2011; in the data active means growth rescue above about 28%, passing the limit was not always enough;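 further: yeast W303a lacking pdr1 and pdr3 grown in galactose medium; growth measured after three days at 30 °C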
Numbers without * were called inactive; i = inactive; / = no result shown.

SMILES	BH1578 lux ind	3CLpro inhibitor	PrP UTR inh	PrPC surface inh	PriA SSB inh	PfHsp40 rescue
COC(=O)c1ccc(S(=O)(=O)NCC2(O)CCc3ccccc32)cc1 (configuration not stated)	/	/	/	/	-11	/
COc1ccccc1N=Cc1c(C)[nH]n(-c2ccc(C)cc2C)c1=O	i	5	-16	6	-5	58*
O=C1C2N=NN(c3ccc(Cl)cc3)C2C(=O)N1c1ccc2c(c1)CCC2 (configuration not stated)	/	/	/	/	3	/
CCn1c(=O)c(C(=O)NCc2ccc(OC)c(OC)c2)c(O)c2ccccc21	i	4	-7	-4	-11	0
O=C(COc1ccccc1)N1c2ccccc2Sc2ccccc21	0	0	-20	-2	-12	2
Cc1ccc(O)c(Nc2c3ccccc3nc3ccccc23)c1	4	-3	-5	3	61*	0
COc1ccc(S(=O)(=O)NC2CCCCC2)c(C)c1C	i	-1	0	2	-16	86*
COc1cc(C=NNC(=O)C(Cc2c[nH]c3ccccc23)NC(=O)OCC(C)C)cc([N+](=O)[O-])c1O (configuration not stated)	/	/	/	/	41	/
N#Cc1ncc(N=Cc2ccc(N(CCCl)CCCl)cc2)s1	-1	/	-10	8	-21	0
COc1ccc(CCNC(=O)COc2ccc([N+](=O)[O-])cc2)cc1	0	4	-24	-7	-21	-1
O=S(=O)(NCC1(Sc2ccccc2)CCOCC1)c1ccc(OC(F)(F)F)cc1	/	/	/	/	-8	/
Cc1ccc2c(N)c(C(=O)c3ccc4c(c3)OCO4)sc2n1	/	/	/	/	-7	/
Oc1ccc(CSC2CCCCC2)c2cccnc12	/	/	/	/	69*	/
O=C1c2ccccc2CN1CCNC(=S)NC1CCCCC1	2	1	68*	5	-1	0
Nc1ccc2c(c1)Cc1cc([N+](=O)[O-])ccc1-2	0	0	-37	-30	-9	5
O=C(N1CCN(c2cccc(Cl)c2)CC1)C1(S(=O)(=O)c2ccc(Cl)cc2)CC1	0	3	-89	-9	-3	83*
COc1cc(C2NCCc3cc(O)c(O)cc32)cc(OC)c1OC (configuration not stated)	/	/	/	/	-1	/
COc1ccc(Cl)cc1N1C(=O)CC(N2CCc3ccccc32)C1=O (configuration not stated)	-6	0	3	11	3	43*
COC(CNC(=O)C1c2ccccc2Oc2ccccc21)c1ccccc1C (configuration not stated)	/	/	/	/	-14	/
COc1ccc2c(c1OC)c(=O)n1c3ccc(OC(C)C(=O)NCCN4CCOCC4)cc3c3ccnc2c31 (configuration not stated)	-1	-7	-30	-20	12	0
COC(=O)N[C@@H](Nc1ccc(C)cc1C)C(=O)c1ccccc1	/	/	/	/	-8	/
O=c1c2ccccc2nc(COc2ccccc2)n1/N=C/c1ccc(O)cc1O	i	0	-2	4	/	52*
O=C(NC[C@@](O)(c1ccccc1)C1CC1)c1ccc2nsnc2c1	/	/	/	/	-4	/
Clc1ccc(OCc2nc(-c3ccccn3)n[nH]2)cc1	i	-7	0	12	64*	2
CCCS(=O)(=O)c1nnnn1-c1cccc(OC)c1	2	-2	10	/	-3	408*
SMILES	BH1578 lux ind	3CLpro inhibitor	PrP UTR inh	PrPC surface inh	PriA SSB inh	PfHsp40 rescue
CCOC(=O)C1CCN(c2ccc([N+](=O)[O-])c(C(C)=O)c2)CC1	i	3	1	-17	-18	-1
O=S(=O)(c1ccc(F)cc1)N1CCN(S(=O)(=O)c2ccc3c(c2)OCCO3)CC1	i	/	-5	-4	6	0
CCOc1ccc(N/N=C(/C#N)C(N)=O)cc1	i	-6	-36	-18	/	363*
c1ccc(CSc2ccc(-c3ccccn3)nn2)nc1	-1	-5	-60	6	89*	416*
CC1CCOC(=O)/C=C/C=C/C(=O)OC2CC3OC4C5OC5(C)C(O)CC4(COC(=O)C1O)C2(C)C31CO1 (configuration not stated)	/	/	/	/	-15	/
O=C(c1ccccc1)N1C(=O)C(c2ccccc2)Oc2ccccc21 (configuration not stated)	-1	1	-10	6	-3	234*
Nc1nc(-c2ccccn2)nc2ccccc12	/	/	/	/	140*	/
Cc1nc2c(Cl)cc(Cl)cc2[nH]1	i	3	-22	1	-30	33*
CC(C)(C)C(O)C(Oc1ccc(Cl)cc1)n1cncn1 (configuration not stated)	i	-4	-10	-3	-3	141*
O=C(NCCn1ccnc1-c1ncccn1)C1CC(=O)N(c2ccc(F)cc2)C1 (configuration not stated)	/	/	/	/	116*	/
CCC(C)NC(=O)Cc1csc(Nc2ccccc2)n1 (configuration not stated)	/	/	/	/	-6	/
O=C(c1ccc(N2CCOCC2)nc1)N1CCOCC1	2	1	-19	3	-5	-1
Clc1cc2cccnc2c2ncccc12	-1	/	-9	16	99*	116*
Cc1cc(NC(=O)CSc2nccn2-c2cccc(C)c2C)no1	-1	-6	-137	-1	-1	1
CCCN1CCCc2cc(CCNC(=O)COc3cccc(C)c3)ccc21	/	/	/	/	90*	/
